Common to all, as to experiment: NCI-60 one-dose screen, 48 h (100 = growth as untreated, 0 = no growth, -100 = all killed)
What all share (details): 10 µM unless noted

Experiment [1] has as its system DU-145 prostate.
Experiment [2] relates to K-562 leukemia.
In experiment [3] the test system is MALME-3M melanoma.
In experiment [4] the test system is MDA-MB-231 breast.
For experiment [5], the system named is RXF 393 renal.
The subject of experiment [6] is SF-268 CNS.
Experiment [7] deals with SF-295 CNS.
Experiment [8] deals with SF-539 CNS.
Experiment [9] relates to UACC-257 melanoma.
The test system of experiment [10] is M14 melanoma.
Experiment [11] relates to HCT-15 colon.
The test system of experiment [12] is HT29 colon.
The test system of experiment [13] is SNB-75 CNS.
The subject of experiment [14] is SNB-19 CNS.
Experiment [15] relates to U251 CNS.
Experiment [16] has as its system PC-3 prostate.
The subject of experiment [17] is SK-MEL-5 melanoma.
The subject of experiment [18] is UACC-62 melanoma.
The test system of experiment [19] is LOX IMVI melanoma.
In experiment [20] the test system is SK-MEL-28 melanoma.

Each structure is given as a SMILES string. Compounds without any hit were thinned out: in the full panel of roughly 83,000, 20% have a hit.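 Negative percent growth values reflect cell death: -40 means 40% of the cells present at the start died, and -100 means all died.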 Values without a mark were called inactive. Calls of active or inactive are those of the source. The calls were made as follows: active = growth percent below 10; inactive = the rest.

`C#Cc1nc(/C=C/C(=O)NO)cs1`: the growth in experiment [1] is -59.8% (active); in experiment [2], 10.2%; in experiment [3] it was -30.5% (active); in [4], -48.6% (active); in experiment [5] it was -68.9% (active); in experiment [6], 52.9%. Also, the growth was 46.3% in experiment [7]; -87.3% (active) in [8]; 42.6% in [9]; 70.3% in experiment [10]; 76.3% in [11]; 7.85% (active) in experiment [12]. The growth in experiment [13] is -94.4% (active); in experiment [14], 93.4%; in [15] it was -5.41% (active); in experiment [16], 70.5%; in [17], 63.3%; in [18] it was 57.9%. Also, the values for the growth in experiment [19] and in [20] were -90.7% (active) and 60.9%, respectively.

Regarding `COC(=O)[C@@H](Cc1c[nH]c2ccccc12)NC(=O)CCCCOc1cc(O)c2c(=O)cc(-c3ccccc3)oc2c1`, the growth in experiment [1] was 93.3%; in [2], 83.6%; in experiment [3], 94.3%; in experiment [4], 81.7%; in [5], 76.8%; in [6], 84.2%. Besides, the growth in [7] was 91.2%; in [8], 90.3%; in experiment [9], 97.1%; in experiment [10] it was 97.2%; in [11], 80.8%; in experiment [12], 107%. Besides, the growth in [13] is 72.3%; in experiment [14], 89.4%; in [15], 92.2%; in experiment [16] it was 73.6%; in [17], -97.8% (active); in experiment [18] it was 66.3%. In addition, the growth was 54.7% in experiment [19] and 101% in experiment [20].

Regarding `O=C(Nc1ccccc1)Nc1nc2ccc([N+](=O)[O-])cc2[nH]1`, the growth in experiment [1] is 56.3%; in experiment [2] it was 43.4%; in experiment [3], 40.1%; in [4] it was 74.9%; in experiment [5], 60%; in experiment [6], 71.5%. For the same compound, the growth in experiment [7] is 66.3%; in [8], 61.7%; in experiment [9], 57.4%; in experiment [10], 58.2%; in experiment [11], 40.9%; in experiment [12] it was 84.4%. The growth in [13] is 84.9%; in experiment [14] it was 66.3%; in experiment [15], 55.5%; in [16], 45.8%; in [17] it was 40.4%; in experiment [18], 44%. Further, the growth in [19] was 57.2%; in [20] it was 61.6%.

As for `O=C(/C=C/c1cccc(F)c1)c1cccc(OCCCCOc2cccc(C(=O)/C=C/c3cccc(F)c3)c2)c1`, the growth was 107% in experiment [1]; 100% in experiment [2]; 101% in [3]; 95.9% in experiment [4]; 107% in experiment [5]; 99.7% in experiment [6]. The growth is 105% in experiment [7]; 110% in [8]; 105% in experiment [9]; 103% in experiment [10]; 97.6% in [11]; 106% in experiment [12]. The growth in experiment [13] was 102%; in [14], 94%; in [15], 105%; in experiment [16], 97.6%; in [17] it was 98.6%; in [18] it was 94.8%. In addition, the values for the growth in experiment [19] and in [20] were 95.2% and 105%, respectively.

For `COc1ccc2[nH]cc(-c3nc(N)nnc3-c3cn(C)c4ccc(Br)cc34)c2c1`, the growth in experiment [1] is 48.8%; in experiment [2], 5.19% (active); in experiment [3], 42.2%; in experiment [4] it was 48.1%; in experiment [5], 5.35% (active); in experiment [6], 39.4%. For the same compound, the growth in experiment [7] was 20.1%; in experiment [8] it was 18.1%; in experiment [9] it was 46.8%; in [10], 5.3% (active); in experiment [11] it was 22%; in experiment [12] it was 2.43% (active). The growth is -4.14% (active) in [13]; 30.5% in experiment [14]; 20.2% in experiment [15]; 24.5% in experiment [16]; 15% in experiment [17]; 15.9% in [18]. Also, the growth is 35.4% in [19] and 51.3% in experiment [20].

`Cc1ccc(C(=O)CSc2nnc(-c3ccc(-c4ccc(Cl)cc4)nc3C)o2)cc1`: the growth was 115% in experiment [1]; 101% in [2]; 96.1% in [3]; 92.6% in [4]; 119% in experiment [5]; 105% in [6]. The growth in experiment [7] was 92.5%; in experiment [8] it was 97.6%; in [9] it was 118%; in experiment [10], 98.2%; in [11], 102%; in experiment [12], 104%. The growth was 90.7% in [13]; 99.3% in [14]; 104% in experiment [15]; 94.6% in experiment [16]; 95% in [17]; 84.8% in experiment [18]. The growth in [19] is 95.3%; in [20], 99.9%.

With `O=C(N/N=C/c1cc2ccccc2nc1Cl)c1cc(-c2nc3ccccc3[nH]2)nc2ccccc12`, the growth in experiment [1] is 87.7%; in experiment [2] it was 83.6%; in experiment [3], 124%; in [4], 99%; in experiment [5], 96.2%; in experiment [6] it was 87.8%. The growth is 89.7% in experiment [7]; 103% in experiment [8]; 118% in experiment [9]; 109% in [10]; 82.9% in experiment [11]; 90.3% in experiment [12]. For the same compound, the growth in [13] is 83.2%; in experiment [14] it was 95.3%; in experiment [15] it was 92.2%; in experiment [16] it was 81.6%; in experiment [17] it was 81.9%; in [18], 75.1%. In addition, the growth was 88.9% in experiment [19] and 99.2% in experiment [20].

On to `CC(=O)OC[C@]12CC[C@@H](C(=O)/C=C/c3cccnc3)[C@@H]1[C@H]1CC[C@@H]3[C@@]4(C)CC[C@H](OC(C)=O)C(C)(C)[C@@H]4CC[C@@]3(C)[C@]1(C)CC2`, for which the growth in [1] is 45.7%; in [2], 13.1%; in experiment [3] it was -66.3% (active); in [4], -40.5% (active); in [5], -71.6% (active); in [6] it was 42.2%. For the same compound, the growth is 29.7% in experiment [7]; -52.7% (active) in [8]; -4.75% (active) in experiment [9]; 12.2% in experiment [10]; -53% (active) in experiment [11]; 6.53% (active) in experiment [12]. Also, the growth is 54.3% in experiment [13]; 46.6% in [14]; 23.4% in [15]; 19.9% in experiment [16]; -96.2% (active) in experiment [17]; -4.76% (active) in experiment [18]. The growth in experiment [19] was -84% (active); in [20] it was -56.4% (active).

The values are drawn from PubChem BioAssay (NCI).
